Test results published in PubChem BioAssay (Tox21).
Inconclusive results are not listed. Calls of active or inactive are those of the source. Calls come from the whole dose curve; as a rule, active = well fitted curve in the direction sought with a large enough effect in the repeat runs; inconclusive = weak or mixed curves; inactive = no such curve, though single readings can be large; an effect the other way counts as inactive or inconclusive.

Columns and labels:
[1] = qHTS RealTime-Glo MT Cell Viability Assay in HEK293 cells - 0 hour (AID 1224880); note: top concentration of the series differs between compounds; nearly all actives have a fitted effect of over 45% in size
Summary of the method: (§1)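 HEK293 cells mixed with RealTime-Glo reagents (NanoLuc plus cell-permeant prosubstrate) at 600 cells/well, preincubated 5 h at 37 C/5% CO2, then given 23 nL compound in DMSO. Nonlytic luminescence from viable cells was read at 0, 8, 16, 24, 32 and 40 h.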

[2] = A CellTox Green Cytotoxicity Assay to monitor cytotoxicity in HEK293 cells - 32 hour (AID 1224881); note: nearly all actives have a fitted effect of over 40% in size; note: potency is the fitted concentration of half-maximal effect
Summary of the method: (§2)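 HEK293 cells premixed with CellTox Green dye were seeded at 600 cells/well and left 5 h at 37 C/5% CO2 before pin transfer of 23 nL compound in DMSO. Fluorescence from dye bound to dead-cell DNA was read during 40 h treatment.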

[3] = A CellTox Green Cytotoxicity Assay to monitor cytotoxicity in HepG2 cells - 0 hour (AID 1224882); note: nearly all actives have a fitted effect of over 35% in size; note: potency is the fitted concentration of half-maximal effect
Summary of the method: (§3)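 HepG2 cells were seeded together with the CellTox Green dye at 600 cells/well, left 5 h at 37 C/5% CO2, then given compounds in DMSO. Fluorescence from dye bound to dead-cell DNA was read repeatedly over 40 h of treatment at 37 C.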

[4] = A CellTox Green Cytotoxicity Assay to monitor cytotoxicity in HepG2 cells - 32 hour (AID 1224883); note: nearly all actives have a fitted effect of over 50% in size; note: potency is the fitted concentration of half-maximal effect
Summary of the method: as §3

[5] = A CellTox Green Cytotoxicity Assay to monitor cytotoxicity in HEK293 cells - 8 hour (AID 1224884); note: nearly all actives have a fitted effect of over 35% in size; note: potency is the fitted concentration of half-maximal effect
Summary of the method: as §2

[6] = qHTS RealTime-Glo MT Cell Viability Assay in HepG2 cells - 16 hour (AID 1224885); note: nearly all actives have a fitted effect of over 50% in size
Summary of the method: (§4)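 Tox21 10K library screened in qHTS format on HepG2 cells carrying RealTime-Glo reagents. Compounds were added after a 5 h preincubation, and the luminescent signal from continuous culture was measured repeatedly during 40 h treatment.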

[7] = qHTS RealTime-Glo MT Cell Viability Assay in HEK293 cells - 24 hour (AID 1224886); note: top concentration of the series differs between compounds; nearly all actives have a fitted effect of over 50% in size
Summary of the method: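 Luminescence generated by NanoLuc from substrate produced by living HEK293 cells served as the viability signal. Each value reflects the reading at its stated time point during continuous 40 h compound exposure at 37 C.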

[8] = qHTS RealTime-Glo MT Cell Viability Assay in HEK293 cells - 8 hour (AID 1224887); note: top concentration of the series differs between compounds; nearly all actives have a fitted effect of over 50% in size
Summary of the method: as §1

[9] = A CellTox Green Cytotoxicity Assay to monitor cytotoxicity in HEK293 cells - 16 hour (AID 1224888); note: nearly all actives have a fitted effect of over 35% in size; note: potency is the fitted concentration of half-maximal effect
Summary of the method: as §2

[10] = qHTS RealTime-Glo MT Cell Viability Assay in HepG2 cells - 0 hour (AID 1224889); note: nearly all actives have a fitted effect of over 50% in size
Summary of the method: as §4
% is set by controls: 0 for no effect and ±100 for the full control effect.

CS(=O)(=O)O
inactive: Potency [1] | Potency [2] | Potency [3] | Potency [4] | Potency [5] | Potency [6] | Potency [7] | Potency [8] | Potency [9] | Potency [10]

CO/N=C(/C(=O)N[C@@H]1C(=O)N2C(C(=O)OCOC(=O)C(C)(C)C)=C(C)CS[C@H]12)c1csc(N)n1
inactive: Potency [1] | Potency [2] | Potency [3] | Potency [4] | Potency [5] | Potency [6] | Potency [7] | Potency [8] | Potency [9] | Potency [10]

CC(C)NCC(O)c1ccc(NS(C)(=O)=O)cc1 (stereo not given)
inactive: Potency [1] | Potency [2] | Potency [3] | Potency [4] | Potency [5] | Potency [6] | Potency [7] | Potency [8] | Potency [9] | Potency [10]

CC1=CC(C)C(C=O)CC1 (stereo not given)
inactive: Potency [1] | Potency [2] | Potency [3] | Potency [4] | Potency [5] | Potency [6] | Potency [7] | Potency [8] | Potency [9] | Potency [10]

O=c1[nH]c(=O)n([C@H]2C[C@H](O)[C@@H](CO)O2)cc1I
inactive: Potency [1] | Potency [2] | Potency [3] | Potency [4] | Potency [5] | Potency [6] | Potency [7] | Potency [8] | Potency [9] | Potency [10]

CC[N+](C)(C)c1cccc(O)c1
inactive: Potency [1] | Potency [2] | Potency [3] | Potency [4] | Potency [5] | Potency [6] | Potency [7] | Potency [8] | Potency [9] | Potency [10]

C1CN(CCOCCN2CCOCC2)CCO1
inactive: Potency [1] | Potency [2] | Potency [3] | Potency [4] | Potency [5] | Potency [6] | Potency [7] | Potency [8] | Potency [9] | Potency [10]

O=C(O)CNC(=O)c1ccc([N+](=O)[O-])cc1
inactive: Potency [1] | Potency [2] | Potency [3] | Potency [4] | Potency [5] | Potency [6] | Potency [7] | Potency [8] | Potency [9] | Potency [10]

O=C[C@H](O)[C@@H](O)[C@H](O)[C@H](O)CO
inactive: Potency [1] | Potency [2] | Potency [3] | Potency [4] | Potency [5] | Potency [6] | Potency [7] | Potency [8] | Potency [9] | Potency [10]

CCn1nc(C(=O)O)c(=O)c2cc3c(cc21)OCO3
inactive: Potency [1] | Potency [2] | Potency [3] | Potency [4] | Potency [5] | Potency [6] | Potency [7] | Potency [8] | Potency [9] | Potency [10]

FC(F)OC(Cl)C(F)(F)F (stereo not given)
inactive: Potency [1] | Potency [2] | Potency [3] | Potency [4] | Potency [5] | Potency [6] | Potency [7] | Potency [8] | Potency [9] | Potency [10]

NCCCNCCSP(=O)(O)O
inactive: activity change, negative = cytotoxicity [1] -1.72% [at 6.97 µM] | cytotoxicity increase [2] -9.01% [at 6.97 µM] | cytotoxicity [3] 1.75% [at 6.97 µM] | cytotoxicity increase [4] -8.01% [at 6.97 µM] | cytotoxicity increase [5] 3.38% [at 6.97 µM] | activity change, negative = cytotoxic [6] 0.263% [at 6.97 µM] | activity change, negative = cytotoxicity [7] 4.08% [at 6.97 µM] | activity change, negative = cytotoxicity [8] 2.94% [at 6.97 µM] | activity change [9] -4.83% [at 6.97 µM, active compounds read high] | activity change, negative = cytotoxicity [10] -0.885% [at 6.97 µM]

Nc1ccccc1S(=O)(=O)O
inactive: Potency [1] | Potency [2] | Potency [3] | Potency [4] | Potency [5] | Potency [6] | Potency [7] | Potency [8] | Potency [9] | Potency [10]

Cc1c(NC(C)C)c(=O)n(-c2ccccc2)n1C
inactive: Potency [1] | Potency [2] | Potency [3] | Potency [4] | Potency [5] | Potency [6] | Potency [7] | Potency [8] | Potency [9] | Potency [10]

CCCCCCOC(=O)CCCCC(=O)OCCCCCC
inactive: Potency [1] | Potency [2] | Potency [3] | Potency [4] | Potency [5] | Potency [6] | Potency [7] | Potency [8] | Potency [9] | Potency [10]

CN(C)CCCNCCCN(C)C
inactive: Potency [1] | Potency [2] | Potency [3] | Potency [4] | Potency [5] | Potency [6] | Potency [7] | Potency [8] | Potency [9] | Potency [10]

CN1CCC(=C2c3ccccc3CC(=O)c3sccc32)CC1
inactive: Potency [1] | Potency [2] | Potency [3] | Potency [4] | Potency [5] | Potency [6] | Potency [7] | Potency [8] | Potency [9] | Potency [10]

CC(C)(C)c1nnc(NS(=O)(=O)c2ccccc2)s1
inactive: Potency [1] | Potency [2] | Potency [3] | Potency [4] | Potency [5] | Potency [6] | Potency [7] | Potency [8] | Potency [9] | Potency [10]

CC(=O)c1ccccc1O
inactive: Potency [1] | Potency [2] | Potency [3] | Potency [4] | Potency [5] | Potency [6] | Potency [7] | Potency [8] | Potency [9] | Potency [10]

CN(C)CCCSc1ccccc1NC(=O)/C=C/c1ccccc1
inactive: Potency [1] | Potency [6] | Potency [7] | Potency [8] | Potency [10]
active: Potency [2] 19 µM | Potency [3] 19 µM | Potency [4] 19 µM | Potency [5] 16.9 µM | Potency [9] 16.9 µM

O=C(O)Cc1ccc(CCNS(=O)(=O)c2ccc(Cl)cc2)cc1
inactive: Potency [1] | Potency [2] | Potency [3] | Potency [4] | Potency [5] | Potency [6] | Potency [7] | Potency [8] | Potency [9] | Potency [10]

CN(C(=O)c1c(O)c2ccccc2n(C)c1=O)c1ccccc1
inactive: Potency [1] | Potency [2] | Potency [3] | Potency [4] | Potency [5] | Potency [6] | Potency [7] | Potency [8] | Potency [9] | Potency [10]

C[C@](N)(Cc1ccc(O)cc1)C(=O)O
inactive: activity change, negative = cytotoxicity [1] 0.416% [at 6.97 µM] | cytotoxicity increase [2] 3.03% [at 6.97 µM] | cytotoxicity [3] 0.583% [at 6.97 µM] | cytotoxicity increase [4] -6.04% [at 6.97 µM] | cytotoxicity increase [5] 2.1% [at 6.97 µM] | activity change, negative = cytotoxic [6] -0.0046% [at 6.97 µM] | activity change, negative = cytotoxicity [7] 0.918% [at 6.97 µM] | activity change, negative = cytotoxicity [8] 3.77% [at 6.97 µM] | activity change [9] 4.06% [at 6.97 µM, active compounds read high] | activity change, negative = cytotoxicity [10] -5.13% [at 6.97 µM]
